This passage reports cytotoxicity call results from the antibiotic and cytotoxicity screens of Wong et al. (2023).

Among all 39,000 compounds or so, about 3,300 (8.5%) were called active. This is one part of a sample in which actives are shown more often than they occur.

This test relates to HepG2. The test is described as follows: cytotoxicity call (relative viability < 0.9). The following applies: 10 µM.
Regarding `CC(C)CC#Cc1ccc2c(c1)O[C@H](CN(C)C(=O)C1CCOCC1)[C@H](C)CN([C@@H](C)CO)S2(=O)=O`, the cytotoxicity call was “inactive”.
As for `COCC(=O)Nc1ccc2c(c1)OC[C@H](C)N(C(=O)Cc1ccccn1)C[C@H](C)[C@@H](OC)CN(C)C2=O`, the entry is “inactive”.
Regarding `Cl.N#Cc1ccc2[nH]cc(CCCCN3CCN(c4ccc5oc(C(N)=O)cc5c4)CC3)c2c1`, the cytotoxicity call is “active”.
Under `C[C@@H]1CN([C@@H](C)CO)C(=O)c2cc(NC(=O)Nc3ccc(C(F)(F)F)cc3)ccc2O[C@@H](C)CCCCO[C@@H]1CN(C)S(=O)(=O)c1cn(C)cn1` stands “inactive”; under `C[C@@H]1CCCCO[C@@H](CN(C)S(=O)(=O)c2ccc(Cl)cc2)[C@H](C)CN([C@H](C)CO)C(=O)c2cc(NS(=O)(=O)c3cccs3)ccc2O1`, “active”; under `Cc1n[nH]c(N/N=C/c2ccccn2)nc1=O`, “active”.
As for `C[C@H](CO)N1C[C@H](C)[C@H](CN(C)Cc2ccccc2)Oc2ccc(NC(=O)Nc3ccc(C(F)(F)F)cc3)cc2CC1=O`, the entry is “active”; as for `C[C@@H]1CCCCO[C@H](CN(C)C(=O)c2ccccc2)[C@@H](C)CN([C@@H](C)CO)C(=O)c2cc(NC(=O)Nc3ccc4c(c3)OCO4)ccc2O1`, “inactive”; as for `C[C@H]1CN([C@@H](C)CO)C(=O)c2cccc(NC(=O)c3ccc(-c4nccs4)cc3)c2O[C@@H]1CN(C)Cc1ccc(Cl)c(Cl)c1`, “inactive”.
As to `COc1cc2c(cc1OC)CN(C(=O)[C@@H]1[C@H]3C(=O)O[C@H](c4ccccc4)[C@H](c4ccccc4)N3[C@H](c3ccc(OCCO)cc3)[C@@]13C(=O)Nc1ccc(C#CC4(O)CCCCCC4)cc13)CC2`, the cytotoxicity call was “active”.
Under `COC(=O)[C@@H](C)S(=O)(=O)NC(=O)c1cnc2ccccn2c1=O` stands “inactive”; under `C[C@@H]1CN([C@@H](C)CO)C(=O)c2cccc(NC(=O)C3CCCCC3)c2O[C@@H]1CN(C)C(=O)Nc1cccc2ccccc12`, “inactive”; under `COc1ccc(CN(C)C[C@H]2OCCCC[C@@H](C)Oc3ccc(NC(=O)Nc4cccc5ccccc45)cc3C(=O)N([C@H](C)CO)C[C@H]2C)cc1`, “inactive”.
Under `C[C@H](CO)N1C[C@H](C)[C@@H](CN(C)Cc2ccccc2)OCCCC[C@H](C)Oc2ccc(NC(=O)Nc3cccc4ccccc34)cc2C1=O` stands “inactive”; under `C[C@@H]1CCCCO[C@H](CN(C)Cc2ccccc2)[C@@H](C)CN([C@@H](C)CO)C(=O)c2cc(NC(=O)Nc3ccc4c(c3)OCO4)ccc2O1`, “inactive”.
Under `C[C@@H]1CCCCO[C@@H](CN(C)CC2CCCCC2)[C@@H](C)CN([C@H](C)CO)C(=O)c2cc(NC(=O)CCCCCC(=O)Nc3ccccc3N)ccc2O1` stands “inactive”.
Consider `COc1ccc(COC[C@]23N=C4SCc5ccccc5CN4[C@H](c4ccccc4O2)[C@H]3CO[Si](C)(C)C(C)(C)C)cc1`, for which the cytotoxicity call is “inactive”.
As for `C[C@@H]1CN([C@@H](C)CO)C(=O)c2cc(NC(=O)Nc3ccc4c(c3)OCO4)ccc2O[C@@H](C)CCCCO[C@@H]1CN(C)S(=O)(=O)c1ccccc1`, the entry is “inactive”; as for `Cc1c(NC(C)C)c(=O)n(-c2ccccc2)n1C.Cl`, “inactive”.
For the molecule `COC(=O)/C=C/C(=O)O`, the cytotoxicity call was “inactive”.
Under `Cc1noc(C)c1NC(=O)Nc1ccc2c(c1)CC(=O)N([C@H](C)CO)C[C@@H](C)[C@@H](CN(C)C(=O)NC(C)C)O2` stands “inactive”; under `Cc1cc(C)n(C(=O)Cn2cc([N+](=O)[O-])cn2)n1`, “inactive”.
Under `COc1ccc(NC(=O)N(C)C[C@H]2OCCCC[C@H](C)Oc3ccc(NC(=O)Cc4ccccc4)cc3C(=O)N([C@@H](C)CO)C[C@H]2C)cc1` stands “inactive”.
Under `C=CCOC(=O)[C@@H]1[C@H]2C(=O)O[C@H](c3ccccc3)[C@H](c3ccccc3)N2[C@H](c2ccc(OCCOC(=O)[C@H]3C[C@H]4C(=O)NCC(=O)N4[C@H]3c3ccc(O)cc3)cc2)[C@@]12C(=O)Nc1ccccc12` stands “inactive”.
In the case of `C[C@H](CO)N1C[C@H](C)[C@@H](CN(C)CC2CCCCC2)Oc2ccc(NC(=O)Nc3ccc(F)cc3)cc2C1=O`, the cytotoxicity call was “inactive”.
Under `C[C@@H]1CCCCO[C@H](CN(C)S(=O)(=O)c2cccs2)[C@@H](C)CN([C@H](C)CO)C(=O)c2cc(NS(=O)(=O)c3ccc(Cl)cc3)ccc2O1` stands “inactive”; under `C[C@@H]1CN([C@@H](C)CO)C(=O)c2cc(NC(=O)C3CC3)ccc2O[C@@H]1CN(C)Cc1ccc(C(=O)O)cc1`, “inactive”.
As to `Cc1ccc(S(=O)(=O)Nc2ccc3c(c2)CC(=O)N([C@@H](C)CO)C[C@H](C)[C@@H](CN(C)S(=O)(=O)c2cccs2)O3)cc1`, the cytotoxicity call is “inactive”.
As for `C[C@H](CO)N1C[C@H](C)[C@@H](CN(C)Cc2ccc(C(F)(F)F)cc2)Oc2c(NS(=O)(=O)c3ccc(Cl)cc3)cccc2C1=O`, the entry is “inactive”; as for `O=C(O)c1cc(O)c(O)c(O)c1`, “inactive”; as for `C[C@@H]1CN([C@H](C)CO)C(=O)c2cc(NC(=O)NC3CCCCC3)ccc2O[C@@H](C)CCCCO[C@H]1CN(C)S(=O)(=O)c1ccc(F)cc1`, “inactive”.
In the case of `C[C@@H]1CCCCO[C@H](CN(C)S(=O)(=O)c2ccc(F)cc2)[C@H](C)CN([C@@H](C)CO)C(=O)c2cc(NC(=O)CCC(F)(F)F)ccc2O1`, the cytotoxicity call was “inactive”.
Take `C[C@H]1CN([C@@H](C)CO)C(=O)c2cccc(NC(=O)c3cnccn3)c2O[C@@H]1CN(C)S(=O)(=O)c1ccc(Cl)cc1`: the cytotoxicity call was “inactive”.
As for `OCCN1CCN(CCCN2c3ccccc3Sc3ccc(Cl)cc32)CC1`, the entry is “active”; as for `COCC(=O)Nc1ccc2c(c1)C(=O)N(C)C[C@H](OC)[C@H](C)CN(C(=O)Cc1cccnc1)[C@H](C)CO2`, “inactive”.
Under `Cl.Clc1ccc2c(c1)CCc1cccnc1C2=C1CCNCC1` stands “active”.
As for `O=C(CCCCCNC(=O)OCc1ccc(CO[C@@H]2C[C@H](C3CCCCC3)C=C(C(=O)N3CCCCCCC3)O2)cc1)NO`, the entry is “inactive”; as for `C[C@@H]1CN([C@H](C)CO)C(=O)Cc2cc(NC(=O)CCCN(C)C)ccc2O[C@H]1CN(C)Cc1ccc(Oc2ccccc2)cc1`, “active”.
Take `COc1ccc(CN(C)C[C@H]2Oc3ccc(NC(=O)Nc4ccc(C(F)(F)F)cc4)cc3C(=O)N([C@H](C)CO)C[C@H]2C)cc1`: the cytotoxicity call is “active”.
Under `C[C@@H]1CCCCO[C@H](CN(C)Cc2ccccc2)[C@@H](C)CN([C@H](C)CO)C(=O)c2cc(NC(=O)NC3CCCCC3)ccc2O1` stands “inactive”; under `C[C@@H]1CCCCO[C@H](CN(C)S(=O)(=O)c2ccc(F)cc2)[C@@H](C)CN([C@@H](C)CO)C(=O)c2cc(NC(=O)Nc3cccc4ccccc34)ccc2O1`, “inactive”.
`C[C@@H]1CN([C@@H](C)CO)C(=O)Cc2cc(NS(=O)(=O)c3ccccc3)ccc2O[C@H]1CN(C)S(=O)(=O)c1cn(C)cn1`: the cytotoxicity call was “inactive”.
`O=C(C[C@@H]1C[C@@H]2c3cc(NS(=O)(=O)c4ccc(F)cc4)ccc3O[C@@H]2[C@@H](CO)O1)NCc1ccc(Oc2ccccc2)cc1`: the cytotoxicity call is “inactive”.
Take `CO[C@H]1CN(C)C(=O)c2cc(NS(=O)(=O)c3cn(C)cn3)ccc2OC[C@@H](C)N(Cc2cccc(F)c2)C[C@@H]1C`: the cytotoxicity call was “inactive”.
For `O=C(C[C@H]1CC[C@H]2[C@@H](COC[C@H](O)CN2C(=O)c2ccncc2)O1)NC1CCC1`, the cytotoxicity call is “inactive”.
For the molecule `CC(C)NC(=O)Nc1ccc2c(c1)C(=O)N([C@H](C)CO)C[C@@H](C)[C@@H](CN(C)Cc1ccc(-c3ccccc3)cc1)O2`, the cytotoxicity call is “inactive”.
In the case of `CCCNC(=O)N1C[C@H](O)COC[C@H]2O[C@@H](CC(=O)NCCCN3CCOCC3)CC[C@@H]21`, the cytotoxicity call was “inactive”.
For the molecule `C[N+]1(C)C[C@H](O)[C@H](C(=O)O)C1`, the cytotoxicity call was “active”.
As for `CCN(CC)CCNc1ccc(CO)c2sc3ccccc3c(=O)c12`, the entry is “active”; as for `C[C@@H]1CN([C@H](C)CO)C(=O)c2cccc(NS(=O)(=O)c3cn(C)cn3)c2O[C@@H]1CN(C)S(C)(=O)=O`, “inactive”.
Under `C[C@@H]1CN([C@@H](C)CO)C(=O)c2cc(C#CCc3ccccc3)cnc2O[C@@H]1CN(C)C(=O)C1CCOCC1` stands “inactive”.
Under `COc1cc2c(cc1OC)CN(C(=O)[C@@H]1[C@H]3C(=O)O[C@H](c4ccccc4)[C@H](c4ccccc4)N3[C@H](c3ccc(O)cc3)[C@@]13C(=O)Nc1ccccc13)CC2` stands “inactive”.
Turning to `C[C@@H]1CN([C@@H](C)CO)C(=O)c2cc(NC(=O)Nc3ccccc3)ccc2O[C@@H](C)CCCCO[C@H]1CN(C)Cc1ccc2c(c1)OCO2`, the cytotoxicity call was “inactive”.
As for `O=C(O)c1ccc(-c2ccccc2)cc1`, the entry is “inactive”; as for `C[C@H](CO)N1C[C@H](C)[C@H](CN(C)S(=O)(=O)c2ccccc2F)Oc2ncc(C#Cc3ccccc3)cc2C1=O`, “inactive”; as for `C[C@H](CO)N1C[C@H](C)[C@@H](CN(C)Cc2ccc(C(F)(F)F)cc2)Oc2ccc(NC(=O)Nc3ccccc3)cc2CC1=O`, “inactive”.
As for `C[C@@H]1CCCCO[C@H](CN(C)C(=O)Nc2ccc(C(F)(F)F)cc2)[C@@H](C)CN([C@H](C)CO)C(=O)c2cc(NS(=O)(=O)c3ccc(Cl)cc3)ccc2O1`, the entry is “inactive”.
Consider `C[C@@H]1CCCCO[C@@H](CN(C)C)[C@@H](C)CN([C@H](C)CO)C(=O)c2cc(NS(=O)(=O)c3cn(C)cn3)ccc2O1`, for which the cytotoxicity call was “inactive”.
Turning to `C[C@@H]1CN([C@@H](C)CO)C(=O)c2cc(NC(=O)Nc3ccc(F)cc3)ccc2O[C@@H](C)CCCCO[C@@H]1CN(C)S(=O)(=O)c1ccc(F)cc1`, the cytotoxicity call is “inactive”.
